The values that follow come from ChEMBL document CHEMBL3988442, “University of Dundee, Small-Polar-MMV Screening Library” (2021).

Common to all, as to set-up: scale not given: direction of the effect not stated beside the values
In experiment [1] the target is Protein translocase subunit SecA (Escherichia coli (strain K12)) (UniProt P10408). The experiment is described as follows: Assay to Identify E. coli SecA ATPase Inhibitors. The experiment is classed as functional. Particulars: 30 µM.
The target in experiment [2] is T1, Ubiquitin-activating enzyme e1, putative (Leishmania donovani (strain BPK282A1)) (UniProt E9BSI1).
T1 sequence (whole entry): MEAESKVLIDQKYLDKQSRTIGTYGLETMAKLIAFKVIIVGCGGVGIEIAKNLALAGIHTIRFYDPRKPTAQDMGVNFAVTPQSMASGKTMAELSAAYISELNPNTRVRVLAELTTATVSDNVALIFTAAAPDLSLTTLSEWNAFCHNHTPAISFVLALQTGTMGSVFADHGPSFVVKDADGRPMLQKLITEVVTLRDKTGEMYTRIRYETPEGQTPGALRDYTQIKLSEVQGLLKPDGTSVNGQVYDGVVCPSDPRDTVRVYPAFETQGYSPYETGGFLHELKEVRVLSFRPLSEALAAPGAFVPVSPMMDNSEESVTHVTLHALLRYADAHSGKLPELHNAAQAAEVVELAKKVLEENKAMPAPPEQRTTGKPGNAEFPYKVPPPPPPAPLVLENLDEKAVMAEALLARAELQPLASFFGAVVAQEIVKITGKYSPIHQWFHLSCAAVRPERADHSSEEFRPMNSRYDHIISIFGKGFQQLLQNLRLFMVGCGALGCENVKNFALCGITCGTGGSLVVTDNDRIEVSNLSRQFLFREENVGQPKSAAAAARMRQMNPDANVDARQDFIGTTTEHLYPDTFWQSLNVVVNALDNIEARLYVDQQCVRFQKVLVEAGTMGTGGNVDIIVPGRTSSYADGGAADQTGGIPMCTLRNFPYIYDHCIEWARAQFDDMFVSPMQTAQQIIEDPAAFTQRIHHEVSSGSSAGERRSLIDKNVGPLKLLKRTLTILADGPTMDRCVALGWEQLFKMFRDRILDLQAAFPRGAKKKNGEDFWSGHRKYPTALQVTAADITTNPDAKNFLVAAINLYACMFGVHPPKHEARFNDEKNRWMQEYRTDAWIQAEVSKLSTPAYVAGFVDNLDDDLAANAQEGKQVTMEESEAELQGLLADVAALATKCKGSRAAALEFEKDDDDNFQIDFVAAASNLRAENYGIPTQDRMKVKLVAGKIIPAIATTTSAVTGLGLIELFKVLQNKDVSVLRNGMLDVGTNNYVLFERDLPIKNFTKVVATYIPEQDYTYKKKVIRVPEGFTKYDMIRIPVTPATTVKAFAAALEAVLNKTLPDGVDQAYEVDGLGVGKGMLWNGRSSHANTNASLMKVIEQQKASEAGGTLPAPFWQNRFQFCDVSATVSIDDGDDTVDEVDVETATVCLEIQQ
The experiment is described as follows: Leishmania donovani Ubiquitin Activating Enzyme (LdE1). It counts as functional. Particulars: 30 µM.

The target of experiment [3] is AMP-activated protein kinase, AMPK (Homo sapiens) (UniProt P54646+O43741+P54619+Q9UGJ0+Q9Y478+Q13131+Q9UGI9). Nature of the experiment: AMP-dependent Kinase enzyme assay. An in vitro enzyme assay that detects ADP turnover that is directly proportional to AMPK activity. This uses naive AMPK that is activated during the assay with MK-8722. The experiment is classed as functional. The settings on record: 30 µM.

The target in experiment [4] is Sialic acid-binding Ig-like lectin 9 (Homo sapiens) (UniProt Q9Y336). Nature of the experiment: Hs-Siglec9 ALPHAscreen SOP 20170721. Particulars: 10 µM. On the technique in general: Alpha assays give light when donor and acceptor beads are brought close together.
Sequence of Sialic acid-binding Ig-like lectin 9 (Homo sapiens) (Q9Y336 whole entry): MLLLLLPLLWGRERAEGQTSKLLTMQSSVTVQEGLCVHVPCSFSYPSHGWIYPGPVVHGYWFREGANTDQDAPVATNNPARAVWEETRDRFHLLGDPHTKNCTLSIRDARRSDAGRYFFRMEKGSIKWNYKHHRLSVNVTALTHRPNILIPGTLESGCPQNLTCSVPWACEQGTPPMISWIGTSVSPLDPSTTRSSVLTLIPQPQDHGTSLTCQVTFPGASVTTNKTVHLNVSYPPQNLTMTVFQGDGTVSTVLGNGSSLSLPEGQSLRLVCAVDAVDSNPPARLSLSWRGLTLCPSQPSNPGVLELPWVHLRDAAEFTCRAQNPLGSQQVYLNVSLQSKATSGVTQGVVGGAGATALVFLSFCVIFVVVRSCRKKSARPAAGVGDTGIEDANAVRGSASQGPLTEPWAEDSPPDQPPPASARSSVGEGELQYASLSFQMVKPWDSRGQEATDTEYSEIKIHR
A further experiment concerns Trypanosoma cruzi. The experiment is described as follows: Trypanosoma cruzi phosphomannomutase and mannose-1-phosphate guanylyltransferase assay. The experiment is classed as functional. Particulars: 10 µM.
Experiment [5] deals with T2, Arginase-2, mitochondrial (Homo sapiens) (UniProt P78540).
T2 sequence (whole entry): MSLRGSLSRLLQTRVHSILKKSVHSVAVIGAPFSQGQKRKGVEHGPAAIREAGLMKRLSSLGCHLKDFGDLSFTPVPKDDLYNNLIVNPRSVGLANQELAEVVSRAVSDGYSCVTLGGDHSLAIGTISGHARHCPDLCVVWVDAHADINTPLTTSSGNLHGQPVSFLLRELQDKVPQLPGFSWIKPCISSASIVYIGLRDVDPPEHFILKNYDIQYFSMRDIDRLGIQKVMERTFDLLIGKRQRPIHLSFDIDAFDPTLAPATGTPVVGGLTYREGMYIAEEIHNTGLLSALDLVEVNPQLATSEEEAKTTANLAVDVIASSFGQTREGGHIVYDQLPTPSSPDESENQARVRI
Nature of the experiment: in vitro enzyme assay to detect the production of urea directly proportional to the activity of Arginase II. Also: in the data most compounds retested in dose-response had high values. It counts as functional. The settings on record: 33.3 µM.

In experiment [6] the target is T3, Proteasome subunit beta (Trypanosoma cruzi) (UniProt O96673).
T3 sequence (whole entry): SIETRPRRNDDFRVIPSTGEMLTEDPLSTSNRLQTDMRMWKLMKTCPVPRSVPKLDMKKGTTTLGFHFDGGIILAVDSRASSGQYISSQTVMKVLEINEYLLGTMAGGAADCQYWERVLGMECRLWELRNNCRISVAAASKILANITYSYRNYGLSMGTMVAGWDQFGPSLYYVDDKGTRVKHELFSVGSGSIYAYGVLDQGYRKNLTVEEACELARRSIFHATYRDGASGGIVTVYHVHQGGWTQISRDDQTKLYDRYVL
Nature of the experiment: Trypanosoma cruzi proteasome chymotrypsin-like activity (TcProtChymo) assay. Also: in the data most compounds retested in dose-response had high values. Particulars: 9.37 µM. The experiment is classed as functional.

The species named for the next experiment is Homo sapiens. Nature of the experiment: To identify inhibition of the IFN signalling (Jak-Stat) pathway via expression of an eGFP reporter gene under the control of an IFN-stimulated response element (ISRE) containing MxA promoter. It counts as functional. The settings on record: 30 µM.
The target in experiment [7] is T4, Tyrosyl-tRNA synthetase, putative (Trypanosoma cruzi (strain CL Brener)) (UniProt Q4DSP6).
T4 sequence (whole entry): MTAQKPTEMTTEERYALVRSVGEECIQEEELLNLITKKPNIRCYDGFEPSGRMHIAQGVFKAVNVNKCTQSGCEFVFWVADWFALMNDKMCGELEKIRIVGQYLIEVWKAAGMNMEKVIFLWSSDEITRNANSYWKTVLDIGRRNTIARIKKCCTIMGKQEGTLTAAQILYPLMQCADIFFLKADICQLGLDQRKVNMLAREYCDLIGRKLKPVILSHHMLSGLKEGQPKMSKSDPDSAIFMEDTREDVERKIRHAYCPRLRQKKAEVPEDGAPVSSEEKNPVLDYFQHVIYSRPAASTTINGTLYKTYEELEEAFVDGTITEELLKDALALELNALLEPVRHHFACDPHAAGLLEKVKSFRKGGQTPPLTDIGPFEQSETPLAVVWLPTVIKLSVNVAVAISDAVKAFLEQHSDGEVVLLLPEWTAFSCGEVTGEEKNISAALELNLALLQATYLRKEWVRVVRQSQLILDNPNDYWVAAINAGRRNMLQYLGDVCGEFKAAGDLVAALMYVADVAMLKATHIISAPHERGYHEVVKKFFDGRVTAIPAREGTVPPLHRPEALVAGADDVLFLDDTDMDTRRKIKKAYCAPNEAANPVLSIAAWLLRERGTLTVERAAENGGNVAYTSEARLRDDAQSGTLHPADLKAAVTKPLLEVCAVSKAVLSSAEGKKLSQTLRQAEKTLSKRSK
Nature of the experiment: Trypanosoma cruzi tyrosyl tRNA synthetase (TcYRS) _High Tyrosine SOP. Also: in the data most compounds retested in dose-response had high values. It counts as functional. The settings on record: 30 µM.

Experiment [8] addresses T4, Tyrosyl-tRNA synthetase, putative (Trypanosoma cruzi (strain CL Brener)). Nature of the experiment: Trypanosoma cruzi tyrosyl tRNA synthetase (TcYRS) SOP. It counts as functional. The settings on record: 30 µM.
Experiment [9] has as its target Chromo domain-containing protein 1 (Saccharomyces cerevisiae (strain ATCC 204508 / S288c) (Baker's yeast)) (UniProt P32657). Nature of the experiment: ScCHD-1 Enzyme Inhibition Assay. Also: in the data most compounds retested in dose-response had high values. It counts as functional. Particulars: 30 µM.

For some assays here: Potency and affinity values are given separately.

Sequence of Chromo domain-containing protein 1 (Saccharomyces cerevisiae (strain ATCC 204508 / S288c) (Baker's yeast)) (P32657 whole entry, the tested form may be a part): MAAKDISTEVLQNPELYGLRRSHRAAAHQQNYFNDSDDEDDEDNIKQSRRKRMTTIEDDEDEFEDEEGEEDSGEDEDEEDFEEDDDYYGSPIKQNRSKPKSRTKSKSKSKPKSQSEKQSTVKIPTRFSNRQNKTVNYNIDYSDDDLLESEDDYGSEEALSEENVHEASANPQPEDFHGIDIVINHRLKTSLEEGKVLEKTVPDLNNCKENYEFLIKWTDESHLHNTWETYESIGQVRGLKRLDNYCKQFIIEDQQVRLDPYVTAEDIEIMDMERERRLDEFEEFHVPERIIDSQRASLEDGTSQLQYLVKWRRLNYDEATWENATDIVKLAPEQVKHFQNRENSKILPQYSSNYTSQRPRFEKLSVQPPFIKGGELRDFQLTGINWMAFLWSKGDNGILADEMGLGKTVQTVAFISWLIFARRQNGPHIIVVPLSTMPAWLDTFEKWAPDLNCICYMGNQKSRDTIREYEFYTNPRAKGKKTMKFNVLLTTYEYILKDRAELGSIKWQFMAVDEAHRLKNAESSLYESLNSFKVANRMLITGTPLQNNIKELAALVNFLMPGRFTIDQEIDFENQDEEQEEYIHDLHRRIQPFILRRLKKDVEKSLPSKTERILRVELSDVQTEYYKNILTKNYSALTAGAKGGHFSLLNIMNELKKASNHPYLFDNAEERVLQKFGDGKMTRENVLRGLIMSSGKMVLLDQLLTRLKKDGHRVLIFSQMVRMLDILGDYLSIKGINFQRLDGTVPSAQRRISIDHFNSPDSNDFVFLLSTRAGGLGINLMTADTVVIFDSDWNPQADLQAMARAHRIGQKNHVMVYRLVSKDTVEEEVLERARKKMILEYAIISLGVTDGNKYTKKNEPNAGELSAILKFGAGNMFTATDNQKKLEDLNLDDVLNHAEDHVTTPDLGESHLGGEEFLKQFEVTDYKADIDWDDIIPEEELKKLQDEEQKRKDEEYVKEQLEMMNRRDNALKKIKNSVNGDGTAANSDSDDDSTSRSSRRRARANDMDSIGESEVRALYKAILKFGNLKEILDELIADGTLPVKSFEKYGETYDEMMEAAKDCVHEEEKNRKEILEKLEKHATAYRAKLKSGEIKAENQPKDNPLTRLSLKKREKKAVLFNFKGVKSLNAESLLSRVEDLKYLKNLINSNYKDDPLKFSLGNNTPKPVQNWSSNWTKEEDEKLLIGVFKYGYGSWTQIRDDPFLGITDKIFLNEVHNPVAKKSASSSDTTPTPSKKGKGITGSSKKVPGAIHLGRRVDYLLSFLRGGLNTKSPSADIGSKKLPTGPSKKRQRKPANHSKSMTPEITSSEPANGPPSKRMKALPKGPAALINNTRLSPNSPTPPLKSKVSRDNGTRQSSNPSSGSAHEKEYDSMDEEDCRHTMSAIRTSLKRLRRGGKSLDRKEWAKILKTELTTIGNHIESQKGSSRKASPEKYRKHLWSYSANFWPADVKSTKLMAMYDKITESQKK
Sequence of Protein translocase subunit SecA (Escherichia coli (strain K12)) (P10408 whole entry): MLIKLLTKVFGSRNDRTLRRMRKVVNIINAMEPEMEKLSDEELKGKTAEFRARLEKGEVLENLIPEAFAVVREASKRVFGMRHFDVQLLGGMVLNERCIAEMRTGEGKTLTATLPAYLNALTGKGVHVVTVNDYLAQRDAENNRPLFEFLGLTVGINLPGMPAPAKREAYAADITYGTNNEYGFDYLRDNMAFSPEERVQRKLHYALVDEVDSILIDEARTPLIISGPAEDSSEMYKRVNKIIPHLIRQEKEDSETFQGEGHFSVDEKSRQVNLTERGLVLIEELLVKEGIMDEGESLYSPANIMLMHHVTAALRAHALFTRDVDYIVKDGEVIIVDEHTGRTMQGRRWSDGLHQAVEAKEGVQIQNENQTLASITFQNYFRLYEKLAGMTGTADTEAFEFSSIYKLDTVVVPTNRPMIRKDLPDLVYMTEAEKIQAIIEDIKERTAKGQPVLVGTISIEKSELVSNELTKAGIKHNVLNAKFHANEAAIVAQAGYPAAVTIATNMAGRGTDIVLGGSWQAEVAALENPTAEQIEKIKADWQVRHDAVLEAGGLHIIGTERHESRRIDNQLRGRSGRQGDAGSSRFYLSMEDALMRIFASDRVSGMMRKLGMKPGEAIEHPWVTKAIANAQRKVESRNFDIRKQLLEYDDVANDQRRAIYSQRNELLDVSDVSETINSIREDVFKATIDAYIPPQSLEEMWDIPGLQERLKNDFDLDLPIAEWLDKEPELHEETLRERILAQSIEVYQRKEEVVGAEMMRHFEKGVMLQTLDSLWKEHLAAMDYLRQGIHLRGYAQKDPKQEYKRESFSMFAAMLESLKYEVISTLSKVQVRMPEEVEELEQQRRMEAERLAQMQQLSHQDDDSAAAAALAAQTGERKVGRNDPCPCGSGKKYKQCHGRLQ

In the case of `CN(C)S(=O)(=O)N1CCC[C@]2(C[C@@H](Oc3ccccn3)CO2)C1`, the Percent Effect is -0.984% in [1]; 7.79% in experiment [2]; 2.82% in [3]; 5.42% in experiment [4]; -4.63% with Trypanosoma cruzi; -5.81% in experiment [5]. The Percent Effect in [6] was 9.75%; in the experiment listed under Homo sapiens, 5%; in experiment [7], -1.06%; in experiment [8], 6.41%; in [9], -6.01%.
In the case of `Cn1cc(C(=O)N2CC[C@@H]3[C@@H]2CCN3Cc2cccc(F)c2)cn1`, the Percent Effect was -5% in experiment [1]; 8.11% in experiment [2]; 1.6% in [3]; -0.0749% in [4]; 0.88% in the experiment with Trypanosoma cruzi; 4.14% in experiment [5]. Besides, the Percent Effect in [6] is 9.96%; in the experiment listed under Homo sapiens it was -2.6%; in [7], 0%; in [8] it was 10.3%; in experiment [9], 1.12%.
Take `O=C(CCc1cccc(F)c1F)N1CCN(Cc2ccco2)CC1`: the Percent Effect was 0.132% in experiment [1]; 2.7% in [2]; -1.7% in [3]; 9.76% in experiment [4]; 3.48% in the experiment on Trypanosoma cruzi; 0.476% in [5]. Moreover, the Percent Effect was 10.3% in [6]; 0.925% in the experiment filed under Homo sapiens; 0.529% in experiment [7]; -2.44% in [8]; -2.5% in [9].
As to `CC(C)c1nn(C)c(N(C)C)c1CNCCC(=O)N(C)C`, the Percent Effect is -2.63% in experiment [1]; 0% in experiment [2]; -11.4% in experiment [3]; -2.27% in [4]; 2.15% in the experiment on Trypanosoma cruzi; 0.719% in experiment [5]. In addition, the Percent Effect in experiment [6] is 5.16%; in the experiment filed under Homo sapiens, -16.3%; in [7], -0.493%; in experiment [8] it was 3.7%; in experiment [9], 0.33%.
Take `Cc1ccn2cc(C(=O)N3CCCC3c3c(C)nn(C)c3C)nc2c1` (stereo not given): the Percent Effect in experiment [1] is -7.15%; in experiment [2] it was 8.86%; in experiment [3] it was 7.77%; in experiment [4], -1.49%; in the experiment with Trypanosoma cruzi it was -3.79%; in experiment [5] it was 1.5%. The Percent Effect in experiment [6] was 9.09%; in the experiment listed under Homo sapiens it was 4.07%; in experiment [7], 5.21%; in [8], 0%; in experiment [9], -3.05%.
In the case of `CCOc1ccc(CC(CNC(=O)c2ccoc2)C(N)=O)cc1` (stereo not given), the Percent Effect was -5.97% in [1]; 13% in [2]; -355% in experiment [3]; -18.6% in experiment [4]; 8.13% with Trypanosoma cruzi; -3.16% in [5]. The Percent Effect is 16.7% in experiment [6]; 7.68% in the experiment filed under Homo sapiens; 7.62% in experiment [7]; 21.2% in [8]; -16.2% in [9].
On to `CCn1cnnc1CNC(=O)CCC(=O)c1ccc2c(c1)OCCO2`, for which the Percent Effect in [1] was -8.9%; in [2] it was 16.2%; in [3] it was -8.33%; in [4], 6.97%; with Trypanosoma cruzi, 6.7%; in experiment [5], -10%. The Percent Effect was 15.3% in [6]; 11.5% in the experiment listed under Homo sapiens; 10.3% in experiment [7]; 23.5% in experiment [8]; -8.22% in [9].
Regarding `Cc1cc(CN(C)C(=O)NC2CCS(=O)(=O)C2)no1` (stereo not given), the Percent Effect in [1] is -1.09%; in [2], 13%; in experiment [3] it was -2.73%; in experiment [4], -9.19%; in the experiment on Trypanosoma cruzi it was 6.37%; in [5], 6.11%. Besides, the Percent Effect in [6] is 11.2%; in the experiment filed under Homo sapiens it was 6.33%; in [7] it was 4.76%; in [8], 18.8%; in [9], -18.4%.
For the compound `COc1ccc(CN(C)C(=O)NCc2c(C)cc(C)[nH]c2=O)cc1`, the Percent Effect was -4.97% in [1]; 15.8% in experiment [2]; -2.27% in [3]; -2.15% in [4]; -0.84% in the experiment with Trypanosoma cruzi; 1.08% in experiment [5]. The Percent Effect in experiment [6] was 2.12%; in the experiment filed under Homo sapiens, 9.7%; in experiment [7], 3.45%; in [8], 18.5%; in experiment [9], -0.177%.
For `O=C(CCn1cccn1)N1C[C@@H]2CC[C@H](C1)N(Cc1ccccn1)C2=O`, the Percent Effect in experiment [1] was -3.32%; in experiment [2], 5.41%; in experiment [3] it was -4.57%; in experiment [4], 4.2%; with Trypanosoma cruzi, 2.51%; in experiment [5] it was 0.476%. In addition, the Percent Effect in experiment [6] was 1.72%; in the experiment filed under Homo sapiens, 3.77%; in experiment [7], 5.82%; in [8], 14.6%; in experiment [9] it was -3.35%.
